RGS12 GoLoco inh = qHTS Assay for Inhibitors of RGS12 GoLoco Motif Activity (Red Fluorophore); Gai1:RGS12 GoLoco peptide FP, rhodamine, 10 min; Guanine nucleotide-binding protein G(i) subunit alpha-1 (Homo sapiens), P63096; AID 880, 2007; hit rate 0.44% among 230,000; Potency, µM (doses to about 61.6 µM), hits mostly inhibitors; active = well fitted inhibition curve with a large enough effect, not every such curve was filed as active; inactive = no such curve, though single readings can be large or run the other way; also: nearly all actives have a fitted effect of over 30% in size
Target sequence (P63096 whole entry, looked up): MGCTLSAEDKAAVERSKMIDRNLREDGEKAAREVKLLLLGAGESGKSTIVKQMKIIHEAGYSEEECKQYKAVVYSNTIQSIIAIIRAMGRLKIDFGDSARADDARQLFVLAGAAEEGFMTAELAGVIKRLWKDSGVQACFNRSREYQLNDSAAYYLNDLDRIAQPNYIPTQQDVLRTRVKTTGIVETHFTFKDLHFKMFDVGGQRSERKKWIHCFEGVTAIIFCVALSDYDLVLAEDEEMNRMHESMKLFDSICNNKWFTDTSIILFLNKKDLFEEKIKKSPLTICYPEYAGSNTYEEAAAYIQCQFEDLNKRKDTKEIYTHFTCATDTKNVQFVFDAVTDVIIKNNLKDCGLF
Tau ThT inhib = qHTS for Inhibitors of Tau Fibril Formation, Thioflavin T Binding. Microtubule-associated protein tau (Homo sapiens), P10636. Potency, µM (titrated, usually from 57.4 µM), hits mostly inhibitors. hit rate 2.1% among 270,000. recombinant tau K18 P301L, heparin-induced fibrillization, ThT fluorescence; also: nearly all actives have a fitted effect of over 55% in size
Target sequence (P10636 561-689 P618L limits assumed): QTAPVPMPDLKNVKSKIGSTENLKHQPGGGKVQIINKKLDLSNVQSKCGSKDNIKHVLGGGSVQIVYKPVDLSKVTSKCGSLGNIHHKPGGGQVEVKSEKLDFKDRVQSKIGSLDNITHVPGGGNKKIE
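Heparin-induced fibrillization of the P301L-mutant K18 repeat-domain fragment of human tau was followed by ThT binding in quantitative high-throughput format.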
Tau FP inhib = qHTS for Inhibitors of Tau Fibril Formation, Fluorescence Polarization. K18 P301L tau heparin fibrillization, Alexa594 FP, 6 h. hit rate 0.39% among 280,000. Potency, µM (titrated, usually from 57.7 µM), most hits filed as inhibitors; also: nearly all actives have a fitted effect of over 55% in size
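Quantitative HTS format: compounds meet 15 uM recombinant K18 P301L tau and Alexa 594-tau tracer in 100 mM sodium acetate pH 7; 20 uM heparin triggers fibrillization at 37 C over 6 hr; FP gives the signal.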
Tau fluor counter = Counterscreen qHTS for Inhibitors of Tau Fibril Formation, Fluorescence Polarization; AID 1463, 2008; Potency, µM (titrated, usually from 57.7 µM); hit rate 0.93% among 280,000; tau K18 P301L Alexa594 fluorescence, heparin fibrillization; also: nearly all actives have a fitted effect of over 55% in size
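Human tau K18 P301L (15 uM unlabeled, 0.24 uM Alexa 594-labeled) in 100 mM sodium acetate pH 7 with 20 uM heparin, 6 hr at 37 C. ThT 30 uM added, 1 hr ambient; Alexa 594 FP and total fluorescence read at 555/632 nm.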
KDM4E inh = qHTS Assay for Inhibitors of Human Jumonji Domain Containing 2E (JMJD2E); JMJD2E catalytic domain, FDH-coupled NADH fluorescence (FDH is formaldehyde dehydrogenase); AID 2147, 2009; hit rate 1.6% among 230,000; Potency, µM (series often up to 57.1 µM), hits mostly inhibitors; Lysine-specific demethylase 4E (Homo sapiens), B2RXH2; active = well fitted inhibition curve with a large enough effect, not every such curve was filed as active; inconclusive = small, poorly fitted or top-dose-only effect, or another doubt; inactive = no such curve, though single readings can be large or run the other way; also: nearly all actives have a fitted effect of over 50% in size
A number is an active result; ! = not active in a repeat; [ ] = dose if it differs, or a comment. Shown are actives, neighbours in structure and some others; about 3.4% of the full set was active somewhere. Unless noted, calls follow the shape of the dose curve; as a rule, active = well fitted curve in the direction sought with a large enough effect; inconclusive = small, poorly fitted or top-dose-only effect, or another doubt; inactive = no such curve, though single readings can be large; an effect the other way counts as inactive or inconclusive.

Results for O=[N+]([O-])c1ccc(N/N=C2\CC3CC=CC23)cc1 (stereo not drawn) ?
RGS12 GoLoco inh: inactive; Tau ThT inhib: 14µM; Tau FP inhib: inactive; Tau fluor counter: inconclusive; KDM4E inh: inactive

Results for CCc1c(C)sc2c1CCN(C(=O)Nc1cc(C)ccc1OC)C2c1ccc(F)cc1 (stereo not drawn) ?
Tau ThT inhib: inactive; Tau FP inhib: inactive; Tau fluor counter: inactive

What do the screens show for `COc1ccccc1OCCn1cc(/C=N/NC(=O)c2ccncc2)c2ccccc21`?
RGS12 GoLoco inh: inactive; Tau ThT inhib: inconclusive; Tau FP inhib: inconclusive; Tau fluor counter: 13µM[quencher]; KDM4E inh: inactive

How did CCN(C(=O)c1nn(-c2ccc(OC)c(Cl)c2)c(=O)c2c1c1ccccc1n2C)c1cc(OC)ccc1OC do in these assays?
Tau ThT inhib: inactive; Tau FP inhib: inconclusive; Tau fluor counter: inactive

What do the screens show for `Cc1nn2c(NCC(C)C)c3c(nc2c1-c1ccccc1)CCC3`?
RGS12 GoLoco inh: inactive; Tau ThT inhib: inactive; Tau FP inhib: inactive; Tau fluor counter: inactive; KDM4E inh: inconclusive

Results for NC(=O)c1c(NC(=O)c2cc(-c3ccc(F)cc3)on2)sc2c1CCCC2 ?
Tau ThT inhib: 32µM; Tau FP inhib: inconclusive; Tau fluor counter: inactive

Results for COC(=O)c1ccc2c(c1)C(C)(C)C(/C=C/c1ccc(O)cc1)=[N+]2C ?
RGS12 GoLoco inh: inactive; Tau ThT inhib: 13µM; Tau FP inhib: inconclusive; Tau fluor counter: inconclusive; KDM4E inh: inactive

Results for Cc1cc(S(=O)(=O)Nc2ccc(-c3ccc(N4CCCCC4)nn3)cc2)c(C)cc1Cl ?
Tau ThT inhib: inconclusive; Tau FP inhib: inactive; Tau fluor counter: inactive

What do the screens show for `Oc1ccc2ccccc2c1N=Nc1ccccn1`?
RGS12 GoLoco inh: inactive; Tau ThT inhib: 5µM; Tau FP inhib: inactive; Tau fluor counter: inconclusive; KDM4E inh: inconclusive

Results for O=[N+]([O-])c1cc([N+](=O)[O-])c2cccnc2c1Oc1ccccc1O ?
Tau ThT inhib: inconclusive; Tau FP inhib: inactive; Tau fluor counter: inactive; KDM4E inh: 22µM

Results for CC(C)(C)C(=O)CSc1nc2ccsc2c(=O)n1Cc1ccccc1Cl ?
Tau ThT inhib: inactive; Tau FP inhib: inactive; Tau fluor counter: inactive

How did CCC1CCCCN1C(=O)Cn1c(=O)n(CCCCCC(=O)NCc2ccccc2Cl)c(=O)c2sccc21 (stereo not drawn) do in these assays?
Tau ThT inhib: inactive; Tau FP inhib: inactive; Tau fluor counter: inactive

Results for CCc1c(-c2ccccc2)nc2ccccc2c1C(=O)NCCc1ccccc1 ?
Tau ThT inhib: inactive; Tau FP inhib: inactive; Tau fluor counter: inactive

How did O=C1N=C(N2CCCC2C(=O)O)S/C1=C\c1ccco1 (stereo not drawn) do in these assays?
RGS12 GoLoco inh: inactive; Tau ThT inhib: inactive; Tau FP inhib: inactive; Tau fluor counter: inactive; KDM4E inh: 22.4µM

What do the screens show for `Oc1c(Cl)cc(Cl)cc1C=Nc1ccccc1N1CCCC1`?
RGS12 GoLoco inh: inactive; Tau ThT inhib: 22.4µM; Tau FP inhib: inactive; Tau fluor counter: inconclusive; KDM4E inh: inconclusive

How did Cc1cc(C)c(S(=O)(=O)Nc2ccc(O)cc2)cc1C do in these assays?
RGS12 GoLoco inh: inactive; Tau ThT inhib: inactive; Tau FP inhib: inactive; Tau fluor counter: inactive; KDM4E inh: inactive

What do the screens show for `CC1=Nc2ccccc2/C1=C/c1sc(=O)n(CC(=O)N2CCCC2)c1O`?
RGS12 GoLoco inh: inactive; Tau ThT inhib: inactive; Tau FP inhib: inactive; Tau fluor counter: inconclusive; KDM4E inh: inactive

What do the screens show for `Oc1c(N=NC(=S)Nc2ccccc2F)c2ccccc2n1Cc1ccccc1Cl`?
RGS12 GoLoco inh: inactive; Tau ThT inhib: inactive; Tau FP inhib: inconclusive; Tau fluor counter: inconclusive; KDM4E inh: inactive

Results for COC1=CC(=O)C=C(OC)C1=O ?
RGS12 GoLoco inh: 20µM; Tau ThT inhib: 10µM; Tau FP inhib: 22µM; Tau fluor counter: inconclusive; KDM4E inh: inconclusive

Results for COc1ccc(-c2cc(C)nc3c(-c4ccc(OC)c(OC)c4)c(C)nn23)cc1 ?
Tau ThT inhib: 10µM; Tau FP inhib: inconclusive; Tau fluor counter: 14µM[quencher]

What do the screens show for `CCC1=C/C(=C/N(C)c2ccccc2)C(=O)S1`?
RGS12 GoLoco inh: inactive; Tau ThT inhib: 25.1µM; Tau FP inhib: inconclusive; Tau fluor counter: inconclusive; KDM4E inh: inactive

Results for CCCc1cc(=O)[nH]c2nnc(SCC)n12 ?
Tau ThT inhib: inactive; Tau FP inhib: inactive; Tau fluor counter: inactive

How did CC(=O)C1=C(C)NC(SCC(=O)c2ccc(F)cc2)=C(C#N)C1c1ccco1 (stereo not drawn) do in these assays?
RGS12 GoLoco inh: inactive; Tau ThT inhib: 15.8µM; Tau FP inhib: inactive; Tau fluor counter: inconclusive; KDM4E inh: inactive

How did O=C(/C=C/Nc1ccc(F)cc1F)c1cccs1 do in these assays?
RGS12 GoLoco inh: inactive; Tau ThT inhib: inactive; Tau FP inhib: inactive; Tau fluor counter: inactive; KDM4E inh: inactive

How did Cc1cccc(OC(=O)c2snnc2C)c1C do in these assays?
Tau ThT inhib: inconclusive; Tau FP inhib: inactive; Tau fluor counter: inactive

Results for CCCCCn1c(NC(=O)c2ccco2)c(S(=O)(=O)c2ccc(C)cc2)c2nc3ccccc3nc21 ?
RGS12 GoLoco inh: inactive; Tau ThT inhib: inconclusive; Tau FP inhib: inactive; Tau fluor counter: inconclusive; KDM4E inh: inconclusive

What do the screens show for `COc1ccc(NC2=NC(=S)N(c3ccccc3C)C23CCCCC3)cc1`?
RGS12 GoLoco inh: inactive; Tau ThT inhib: inactive; Tau FP inhib: inactive; Tau fluor counter: inactive; KDM4E inh: inactive

Results for COc1ccc(-c2nc(SCC(=O)NCCCc3ccccc3)n[nH]2)cc1 ?
Tau ThT inhib: inactive; Tau FP inhib: inactive; Tau fluor counter: inactive

What do the screens show for `COc1ccc(-c2c(-c3ccc(O)cc3O)n[nH]c2C(F)(F)F)cc1`?
RGS12 GoLoco inh: inactive; Tau ThT inhib: inactive; Tau FP inhib: inactive; Tau fluor counter: 11µM[quencher]; KDM4E inh: inactive

What do the screens show for `COc1cc(C(=O)NCCCc2nc3ccccc3n2CC(C)C)cc(OC)c1OC`?
Tau ThT inhib: inactive; Tau FP inhib: inactive; Tau fluor counter: inactive

How did CCOC(=O)c1c(C)n(-c2ccc(C)cc2)c2ccc(OCC(O)CNCCCO)cc12 (stereo not drawn) do in these assays?
RGS12 GoLoco inh: inactive; Tau ThT inhib: inactive; Tau FP inhib: inactive; Tau fluor counter: inactive; KDM4E inh: inactive

How did O=[N+]([O-])c1cc(C(F)(F)F)ccc1NCCc1c[nH]c2ccccc12 do in these assays?
RGS12 GoLoco inh: inactive; Tau ThT inhib: 13µM; Tau FP inhib: inactive; Tau fluor counter: 10µM[quencher]; KDM4E inh: inactive
